Pf Dd2 inh – blocks in vitro growth of P. falciparum Dd2 | P. falciparum Dd2 growth, SYBR Green, 72 h | Potency, µM (highest dose often 28.9 µM), hits mostly inhibitors | 120,000 compounds, 4.3% hits | AID 1347417; active = well fitted inhibition curve with a large enough effect; note: nearly all actives have a fitted effect of over 65% in size
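Readout: SYBR Green fluorescence, 485 nm excitation, 535 nm emission, after ~16 h lysis at 37C. Before that, Dd2-infected red cells (2.5% hematocrit) grew 72 h with compound, 29 uM top final concentration.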
Each line names hits and unclear results; the compound was inactive in the other large screens; ! = a repeat was not active. This excerpt belongs to a sample that is enriched for hits.

COc1cc(F)cc(-c2ncc3c(n2)OCCN(C)C3=O)c1	none
COc1ccc(-c2nc(C)nc3c2CCN(CC2CCCCC2)CC3)cc1	none
COc1cccc(CCn2ccnc2-c2cc3n(n2)CCCNC3)c1OC	none
CN1CCN(C(=O)CC2CCCN(c3cnn(C)c(=O)c3)C2)CC1 (centres undefined)	none
Cc1ccc(Sc2ccc(N3CCCC(C(=O)Nc4ccc(F)cc4F)C3)nn2)cc1 (centres undefined)	none
COC[C@@H]1CN(C(=O)c2ccc(=O)[nH]c2)C[C@H]1c1ccncc1	none
O=C(OCc1ccccc1)N1CCCC2(C1)C(=NC1CCCC1)NC(=O)N2c1cc(F)cc(F)c1 (centres undefined)	none
CCC(N)(CC)c1cn(CC2CCCN(S(C)(=O)=O)C2)nn1 (centres undefined)	none
O=C(c1ccc(Cl)s1)N1CCC2(CNS(=O)(=O)c3cnccc3O2)C1 (centres undefined)	none
Cc1ccc(S(=O)(=O)N2CCC(CCC(=O)O)CC2)cc1	none
COC[C@H]1CCCN1C(=O)CC[C@H]1CNC(=O)[C@@H]2[C@@H](CCN2C2CCOCC2)N1C	none
c1ccc(-c2noc(-c3cncnc3Nc3ccc4c(c3)OCCO4)n2)cc1	none
C=CCN(Cc1cccc(OC)c1)C(=O)c1ccccc1C#N	none
COc1ccc(CCN2CC(C(=O)N3CCN(C)CC3)CCC2=O)cc1 (centres undefined)	none
Cc1nc(-c2cn(C3CCCN(C(=O)c4ccccc4)C3)nn2)no1 (centres undefined)	none
CCn1c(C2CCCNC2)nn(Cc2ccc(C(C)C)cc2)c1=O (centres undefined)	none
CCCCc1cc(C[C@@H]2C[C@H](NC(=O)N3CCOCC3)C2(C)C)no1	none
COc1ccc(CN2C(=O)CO[C@H](c3ccc(NC(=O)Nc4ccccc4)cc3)[C@H]2CO)cc1	none
COc1cc2c(cc1OC)C(COc1ccccc1OC)N(C(=O)c1ccc(S(=O)(=O)N(C)C)cc1)CC2 (centres undefined)	none
CC(=O)NCC(=O)N1CCCC2(CN[S+](=O)([O-])c3cccnc3O2)C1 (centres undefined)	none
CCOC(=O)c1ccc(N2C(=O)c3[nH]nc(-c4ccc(OCC)cc4)c3C2c2cccs2)cc1 (centres undefined)	Pf Dd2 inh 2.82µM
CCn1cc(CN2CCCC(CNC(=O)c3cc(OC)cc(OC)c3)C2)c(C)n1 (centres undefined)	none
O=C(NC1CCCCC1)N1CCC(N2C(=O)C3(CCCCC3)C2c2ccncc2)CC1 (centres undefined)	Pf Dd2 inh 5.01µM
CCc1n[nH]c(CC2CCN(C(=O)c3ccccc3)CC2)n1	none
COCCn1c(SCC(=O)c2c[nH]c3ccccc23)nc2cc(C(=O)NC(C)C)ccc2c1=O	none
Cc1ccc(F)cc1NC(=O)c1ccc(Cn2nc(N3CCN(c4ccccc4)CC3)ccc2=O)o1	Pf Dd2 inh 11µM
Cc1c(C(=O)N(Cc2cccc(Cl)c2)Cc2ccco2)oc2ccccc12	none
COc1ccc(CNC(=O)[C@@H]2CCC[C@@H](NCC3CC3)CN(C)C(=O)C2)cc1	none
COc1cccc(C(=O)Nc2nc3nc(-c4ccccc4)cc(=O)n3[nH]2)c1	none
O=[S+]([O-])(c1ccccc1)N1CC2(COCCN(Cc3ccsc3)C2)C1	none
Cc1ccc(C)c(N2CCN(CCCNc3ncnc4onc(-c5ccc(Cl)cc5)c34)CC2)c1	none
Cc1ccccc1CN1CCc2nc(C(=O)N3CCOCC3)oc2CC1	none
O=C1c2ccccc2-c2onc3c(NCCO)cc(NC4CCCCC4)c1c23	Pf Dd2 inh 8.9µM
O=C(CC1CCOC2(CCN(S(=O)(=O)c3ccccc3)CC2)C1)NC1CC1 (centres undefined)	none
COc1ccc(C2=CC(c3ccccc3F)n3ncc(C(=O)Nc4ccc(C)cc4)c3N2)cc1 (centres undefined)	Pf Dd2 inh 7.9µM
COc1coc(C(=O)N2CCCC(c3ccccc3)(c3ccccc3)C2)cc1=O	none
COc1ccc(/C=C\c2onc(C)c2S(=O)(=O)N2CCC(C(=O)Nc3cccc(OC)c3)CC2)cc1	Pf Dd2 inh 8.9µM
C=CCNC(=O)N[C@H]1C[C@@H](C(=O)N[C@@H](Cc2ccc(OC)cc2)C(N)=O)N(C(=O)CC(C)(C)C)C1	none
CCOCCC(=O)N1CC[C@@H]2[C@@H](CCC(=O)N2CCc2ccccn2)C1	none
NC(=O)COc1ccc(C(=O)N[C@@H]2CN(C(=O)Nc3cccc(C(F)(F)F)c3)CCC[C@H]2O)cc1	none
Cc1noc(C)c1S(=O)(=O)N1C[C@@H](Oc2cccnc2)C[C@H]1C(=O)NC1CC1	none
Cc1ccccc1OCCSc1nc2ccc(NC(=O)c3cccs3)cc2s1	Pf Dd2 inh 1.1µM
Cc1ccc(CNC(=O)N2CC(Oc3cccc(-c4nc(C)no4)c3)C2)cc1	none
Cc1ccc(Cn2c(C3CCN(C(=O)c4cccc(Cl)c4)CC3)n[nH]c2=O)cc1	none
CC(C)(C)c1ccnc(N[C@H]2CO[C@H]3[C@@H]2OC[C@@H]3NC(=O)c2ccco2)n1	none
N#Cc1cccc(S(=O)(=O)N2CCc3n[nH]c(=O)n3CC2)c1	none
CN(C)C(=O)c1cccnc1OC1CCN(C(=O)Nc2ccc(Cl)cc2F)C1 (centres undefined)	none
Cc1cccc(-c2ocnc2C(=O)N2CC[C@H](CO)[C@H](NC(=O)C3CC3)C2)c1	none
Cc1noc(C)c1C(=O)N1CCC2(CC1)CN([S+](=O)([O-])c1ccccc1)CCO2	none
O=C(NC[C@H]1O[C@@H](CO)[C@@H](O)[C@H]1N1CCN(c2cccc(C(F)(F)F)c2)CC1)Nc1ccccc1	none
CNC(=O)c1c(NC(=O)Cc2coc3ccc(OC)cc23)sc2c1CCCC2	none
CCOC(=O)C1(Cc2ccc(OC)cc2)CCN(C(=O)c2cccc(Cl)c2)CC1	none
COc1ccc(CC(=O)NC2CCN(c3cc(-c4ccc(F)cc4)[nH]n3)C2)cc1 (centres undefined)	none
Cc1cnc(CC2CCN(C(=O)c3cccnc3)C2)n1C(C)C (centres undefined)	none
CCc1ccc(-n2nc(C)c3c(C)cc(=O)n(CC(=O)N(CC)Cc4ccccc4)c32)cc1	Pf Dd2 inh 8.9µM
COc1cc(NC(=O)CC2C(=O)NCCN2C(C)C)ccc1NC(=O)C(C)(C)C (centres undefined)	none
CC(C)n1ccnc1CN1CCC2(CCCO2)CCC1=O (centres undefined)	none
Cn1cc(CN2C[C@@H]3C[C@H](C2)c2ccc(NC(=O)c4cccs4)c(=O)n2C3)c2ccccc21	Pf Dd2 inh 7.94µM
COc1ccc(Cn2c(C3CCN(C(=O)c4ccco4)CC3)n[nH]c2=O)cc1	none
CN(C)c1cccc(C(=O)N2CCC(c3c[nH]c4ccccc34)(c3c[nH]c4ccccc34)CC2)c1	Pf Dd2 inh 3.98µM
CN(C)CC1(O)CCC2(CCN(C(=O)CC3CCCC3)CC2)CC1	none
CCCN1CCCC2(Cc3ccccc3CN(C(=O)Cc3ccccc3)C2)C1 (centres undefined)	Pf Dd2 inh 6.3µM
CCN1C(=O)CCc2cc(NC(=O)NC3CCCC3)ccc21	none
CC(=O)NCC(=O)N1Cc2ccccc2CC2(CCCN(C)C2)C1 (centres undefined)	none
CCNc1ncc(C(=O)NC2CC(c3nnc(CO)n3CC)C2)cn1 (centres undefined)	none
O=c1[nH]c(C2CCN(Cc3cccs3)CC2)nc2ccc(F)cc12	none
CCOC(=O)C1CCCN(C(=O)C2CCN(c3nnc(C)c4c(C)n(-c5ccccc5)nc34)CC2)C1 (centres undefined)	Pf Dd2 inh 10µM
Cc1ccc(OC2(C(=O)N[C@H]3CCc4ccccc43)CCNCC2)cc1	Pf Dd2 inh 7.94µM
CCOc1ccc(CC(=O)N2[C@@H]3CC[C@H]2CC(NC(=O)c2ccncc2)C3)cc1 (some centres undefined)	none
Fc1ccc(NCc2ccccc2-c2nnc(-c3ccccc3Cl)o2)cc1	Pf Dd2 inh 13µM
CCOC(=O)c1nc(Nc2ccccc2OC)c2ccccc2n1	none
FC(F)(F)c1ccc(CN2CC[C@H](c3nc4ccccc4[nH]3)C2)cc1	none
OC1(CN2CCCN(c3nc4ccccc4s3)CC2)CNCCOC1 (centres undefined)	Pf Dd2 inh 8.91µM
